# Only some compounds are listed: those with a hit (about 1.5% of all), similar ones and a draw of the others.
# HDAC3 inhib = blocks human histone deacetylase 3; recombinant HDAC3, fluorogenic peptide/trypsin coupled, fluorescence; 320,000 compounds, 0.15% hits; O15379; inhibition, % at 8.3 µM; in the data active means inhibition above about 26%, passing the limit was not always enough; inconclusive means no clear call, values can overlap the other calls
# GASC-1 inh = human JMJD2C demethylase inhibition; inhibition, % at 2.35 µM; Q9H3R0; GST-JMJD2C(1-420) H3K9me3 demethylation, DELFIA europium; 330,000 compounds, 0.069% hits;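 active means more than half of a compound's replicate wells show inhibition beyond 50%, single wells judged on their own value; inconclusive means some, but no more than half, of replicates pass 50% inhibition; inactive means no replicate passes 50% inhibition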;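 further: signal counts dimethyl H3K9 product captured on neutravidin plate; 0% = median of DMSO wells and 100% = 0.3 times that DMSO median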
# Target sequence (Q9H3R0 1-420 limits assumed): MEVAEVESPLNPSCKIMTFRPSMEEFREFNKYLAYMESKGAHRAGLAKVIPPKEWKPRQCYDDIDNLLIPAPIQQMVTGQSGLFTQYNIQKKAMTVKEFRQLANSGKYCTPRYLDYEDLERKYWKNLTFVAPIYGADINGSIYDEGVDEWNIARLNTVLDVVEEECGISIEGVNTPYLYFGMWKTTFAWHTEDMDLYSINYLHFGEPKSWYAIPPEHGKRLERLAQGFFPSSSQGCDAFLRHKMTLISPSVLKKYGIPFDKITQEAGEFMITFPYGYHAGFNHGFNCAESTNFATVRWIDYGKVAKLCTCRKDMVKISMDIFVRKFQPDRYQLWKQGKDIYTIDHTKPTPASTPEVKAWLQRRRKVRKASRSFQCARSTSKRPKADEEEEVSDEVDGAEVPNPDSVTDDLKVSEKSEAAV
# NLRP3 yeast inh = inhibitors of NALP3 inflammasome in yeast. inhibition, % at 10 µM. 330,000 compounds, 0.39% hits. Yeast reconstituted NLRP3/ASC/caspase-1, beta-gal luminescence, 24 h. AID 2825;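 active means inhibition of 50% or more; inactive means inhibition below 50%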;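 further: plate controls were induced DMSO wells for no effect and uninduced yeast grown without galactose for full effect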
# PolyA inhibitor = yeast polyadenylation inhibition | S. cerevisiae SKY197-pL101 polyadenylation reporter, beta-gal luminescence; efflux-impaired pdr1/pdr3 knockout yeast; score 100 = 6 SD above DMSO | activity score, % at 12 µM | 300,000 compounds, 0.02% hits | AID 1875;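 active means lowest replicate activity score at least 50, where 100 means six control SD above control mean; inconclusive means lowest score under 50 but half or more replicates reach 50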;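 further: yeast exposed to compound for 9 h at 30 °C; higher score means more reporter readthrough which indicates perturbed polyadenylation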
# Efflux pump inh = blocks antifungal efflux pumps in multiplex yeast assay; S. cerevisiae Candida pump triplex, Nile Red efflux; inhibition, % at 10 µM; 330,000 compounds, 0.44% hits; AID 485275;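 active means plate passing quality check with inhibition over a set limit, or well fluorescence over plate mean plus 4 SD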;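 further: Nile Red retained in pooled yeast measured as flow cytometry median fluorescence; 0% = buffer negative control and 100% = Enniatin B positive control; higher means more Nile Red kept so more efflux inhibition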
# NALP1 yeast inh = inhibitors of NALP1 inflammasome in yeast | AID 2071 | inhibition, % at 10 µM | S. cerevisiae NALP1/ASC/caspase-1 growth, X-gal OD620, 72 h | 280,000 compounds, 0.61% hits; in the data active means inhibition mostly above about 24%, no sharp cut-off; inactive means mostly below about 32%
# NALP3 confirm = NALP3 inhibition confirmation in yeast. shares compounds with NLRP3 yeast inh. yeast expressing human NALP3, luminescence. inhibition, % at 10 µM. 1,300 compounds, 81% hits; in the data active means inhibition above about 48%
# Casp1-ASC yeast = active in yeast caspase-1-ASC counter-screen for NALP3 inhibitors. shares compounds with NLRP3 yeast inh. 1,000 compounds, 66% hits. AID 488784. inhibition, % at 10 µM. yeast expressing Caspase-1-ASC, luminescence counter screen
# NALP3 retest = retest-confirmed inhibitor of NALP3 in yeast. 1,000 compounds, 53% hits. inhibition, % at 10 µM. yeast expressing human NALP3, luminescence read-out. shares compounds with NLRP3 yeast inh. AID 488794
# Cmpd fluor yeast = flagged as fluorescent in efflux inhibitor counter-screen; shares compounds with Efflux pump inh; S. cerevisiae AD/pABC3, compound fluorescence, flow cytometry; fluorescence ratio to DMSO, % at 10 µM; 1,700 compounds, 4% hits; AID 588517;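 active means fluorescence ratio to DMSO above its plate's cutoff, the plate mean ratio plus 5 SD, cut at about 210% in these data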;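 further: unstained yeast with no Nile Red so the signal is compound autofluorescence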
# CaMdr1 efflux inh = blocks the Candida albicans Mdr1 efflux pump in yeast; inhibition, % at 10 µM; S. cerevisiae AD/CaMDR1, Nile Red efflux, flow cytometry; shares compounds with Efflux pump inh; 1,700 compounds, 1% hits; AID 588518; in the data active means inhibition above about 26%;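 further: 0% = DMSO vehicle and 100% = reference inhibitor; higher means more Nile Red retained so more efflux inhibition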
# CaCdr2 efflux inh = inhibitors of Candida albicans Cdr2 efflux pump | shares compounds with Efflux pump inh | S. cerevisiae AD/CaCDR2, Nile Red retention, flow cytometry | Nile Red retention ratio vs DMSO, % at 10 µM | 1,700 compounds, 4% hits; in the data active means Nile Red retention ratio vs DMSO above about 190%;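 further: higher ratio means more blocking of Cdr2 efflux of the dye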
# Cdr1 pump inh = inhibitors of Candida albicans Cdr1 efflux pump | inhibition, % at 10 µM | S. cerevisiae AD/CaCDR1, Nile Red efflux, flow cytometry | AID 588522 | 1,700 compounds, 1% hits | shares compounds with Efflux pump inh;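 active means inhibition above the screen-wide mean plus twice its standard deviation, cut at about 32% in these data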
# * hit, by the source's call; ? = inconclusive; · = no result given; + = active, no number; ! = a repeat was not active. Unless noted, no stated cut-off is given here; in the data, active means inhibition above about 50%; inactive means the rest.
SMILES,HDAC3 inhib,GASC-1 inh,NLRP3 yeast inh,PolyA inhibitor,Efflux pump inh,NALP1 yeast inh,Cmpd fluor yeast,CaMdr1 efflux inh,CaCdr2 efflux inh,Cdr1 pump inh,others
N#C/C(=N\Nc1ccc(Cl)cc1)C(=O)c1ccsc1,8,-13,55*,-33,0,14,·,·,·,·,NALP3 confirm=35
COc1cc(/C=C2\SC(=S)N(NS(=O)(=O)c3ccc(C)cc3)C2=O)ccc1O,·,5,-31,?,0,-15,117,0,109,0,
CCOC(=O)C1CCCCN1S(=O)(=O)c1ccc2c(c1)CC(C)N2C(=O)C1CCC1 (centres undefined),-4,0,1,-3,0,2,103,0,96,0,
c1ccc(Oc2cc(-c3ccccc3)ncn2)cc1,-1,-9,52*,-16,0,1,·,·,·,·,NALP3 confirm=47;Casp1-ASC yeast=71*;NALP3 retest=55*
CCOc1cccc(-c2nc(C(N)=O)c3[nH]c(=O)n(-c4cccc(Cl)c4)c3n2)c1O,5,28,-8,3,0,19,105,0,123,0,
CCOC(=O)c1c(NC(=O)c2ccn(CC)n2)sc2c1CCC2,-2,-8,19,-27,0.4*,9,98,0,98,0,
O=C(COC(=O)C1CCN(S(=O)(=O)c2ccccc2)CC1)NCCc1ccccc1,1,14,7,·,0,·,·,·,·,·,
CCN1/C(=C/c2ccc3cc(C)ccc3[n+]2CC)Sc2ccccc21,19,-14,56*,·,3.0*,123*,·,5,143,2,NALP3 confirm=68*;Casp1-ASC yeast=100*;NALP3 retest=99*
Cc1nnc(SCc2cc(=O)[nH]c(Nc3nc(C)c4cc(C)c(C)cc4n3)n2)s1,-2,88,10,-4,1.6*,-2,106,0,102,0,
Nc1c(-c2ccccc2)cnc2ncnn12,-6,-1,-12,18,1.7*,5,97,0,91,0,
CCOc1ccc(S(=O)(=O)N(CC)CC)cc1NC(=O)c1ccc(N2CCCC2=O)cc1,5,13,16,-25,0,10,·,·,·,·,
COc1ccc(C(=O)NCc2ccc(Cl)c(Cl)c2)cc1OC,-4,-9,25,18,11*,17,87,0,89,0,
Cc1ccc(C(=O)NNC(=O)CCCN2C(=O)/C(=C/c3ccccc3Cl)SC2=S)cc1,-7,1,0,6,0,20,·,·,·,·,
CCC(=O)N1CCN(c2ccc(NC(=O)c3ccc(N4CCCC4)c([N+](=O)[O-])c3)cc2)CC1,-6,5,2,-3,0,14,·,·,·,·,
O=C(COC(=O)c1c2ccccc2cc2ccccc12)Nc1ncc(C(F)(F)F)cc1Cl,-1,5,-14,-3,0.4*,5,113,0,110,0,
O=C(Oc1c(Cl)cc(Cl)c2cccnc12)c1ccco1,-1,-1,71*,-57,0,31,·,·,·,·,NALP3 confirm=84*
CCOC(=O)c1c(C)[nH]c(C(=O)COC(=O)c2ccc([N+](=O)[O-])o2)c1C,8,-3,28,·,0,·,·,·,·,·,
CNC(=S)N1CCc2cc(OC)c(OC)cc2C1,0,-5,1,6,0,8,108,0,106,0,
CCC(CC)c1nc(C(N)=O)c2[nH]c(=O)n(-c3ccc(OC)c(OC)c3)c2n1,8,1,-8,5,0,26,·,·,·,·,
COc1ccc(C(=O)N/N=C(\C)c2ccccn2)cc1OC,-3,-11,9,-8,0,-7,·,·,·,·,
Cc1ccccc1OCCC(=O)OCC(=O)c1c(N)n(CC(C)C)c(=O)n(C)c1=O,5,-3,8,0,6.2*,1,99,0,96,0,
Cc1cccc(C)c1-n1c(SCC(=O)N2CC(=O)Nc3ccccc32)nc2ccccc2c1=O,2,4,7,11,8.2*,25,102,0,125,95*,
N#Cc1cnc(NN)nc1,0,13,-3,9,0.9*,-13,107,0,106,0,
CC1(C)Cc2c(cnn2-c2ccc(F)cc2)C(NC(=O)c2cnccn2)C1 (centres undefined),-1,-15,-1,7,6.2*,0,98,0,100,0,
CCn1cc(CNC(=O)c2ccc(Cl)c([N+](=O)[O-])c2)c(C)n1,-3,-18,0,12,0,36,·,·,·,·,
SMILES,HDAC3 inhib,GASC-1 inh,NLRP3 yeast inh,PolyA inhibitor,Efflux pump inh,NALP1 yeast inh,Cmpd fluor yeast,CaMdr1 efflux inh,CaCdr2 efflux inh,Cdr1 pump inh,others
CCCCC(CC)CN=C(N)NC(N)=NCCCCCCN=C(N)NC(N)=NCC(CC)CCCC (centres undefined),?,·,97*,·,2.2*,·,93,0,131,0,NALP3 confirm=95*;Casp1-ASC yeast=86*;NALP3 retest=94*
C=CCn1c(=O)c2ccccc2n2c(SCC(=O)Nc3sc(C)c(CC)c3C(=O)OCC)nnc12,-3,13,12,-10,0.5*,16,99,0,116,0,
Cc1ccc(NC(=O)COC(=O)C2CSC3(C)CCC(=O)N23)cc1S(=O)(=O)N1CCOCC1 (centres undefined),-1,14,16,-1,0,-2,·,·,·,·,
CCN(CC)c1ccc(NC(=O)COc2ccc(C)cc2)cc1,4,-13,50,17,0,18,·,·,·,·,NALP3 confirm=42;Casp1-ASC yeast=47;NALP3 retest=40
O=C(Nc1ccc2nc3n(c(=O)c2c1)CCCCC3)c1cc([N+](=O)[O-])ccc1F,2,5,63*,-25,0.7*,27,94,0,90,0,NALP3 confirm=80*;Casp1-ASC yeast=69*;NALP3 retest=56*
O=C(CSc1nnc(Cc2cccs2)n1Cc1ccco1)Nc1cccc(Cl)c1,17,-1,13,-2,0,10,137,0,89,2,
COc1ccccc1CN(C)C(=O)c1cccc(S(=O)(=O)N2CCCc3ccccc32)c1,2,-3,12,·,0,·,·,·,·,·,
O/N=C/c1cc(Br)cc(Br)c1OCc1ccccc1,7,-2,-102,-73,0,·,·,·,·,·,NALP3 confirm=-40
CCCCCCCCCCCCCCCCn1cc[n+](C)c1,?,-4,61*,-70,2.7*!,94*!,100,0,110,0,NALP3 confirm=72*
CCc1nnc(NC(=O)c2ccc(OC)cc2OC)s1,5,2,29,-16,0,16,·,·,·,·,

# From PubChem BioAssay
